# In the library only some 4% were active in any assay of this set; here they are far more common.
# TIM10 inh – inhibits growth of TIM10 yeast strain. actives 1.4% (n = 330,000). S. cerevisiae TIM10 strain growth, BacTiter-Glo luminescence, 24 h. inhibition, % at 10 µM;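 active means inhibition of 40% or more at the single tested concentration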;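 further: wild-type TIM10 isogenic control strain grown at permissive 25 °C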
# NALP1 yeast inh – NALP1 inhibition | S. cerevisiae NALP1/ASC/caspase-1 growth, X-gal OD620, 72 h | inhibition, % at 10 µM | actives 0.61% (n = 280,000); in the data active means inhibition mostly above about 24%, no sharp cut-off; inactive means mostly below about 32%
# tim23-1 inh – growth inhibitors of tim23-1 mutant yeast. S. cerevisiae tim23-1 growth, BacTiter-Glo luminescence, 24 h. inhibition, % at 20 µM. actives 1.3% (n = 330,000). AID 463212;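 active means growth inhibition of the mutant yeast at or above 50%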;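 further: temperature-sensitive mutant grown at 25 °C; plate controls were DMSO-treated mutant yeast for no effect and medium wells lacking yeast for full effect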
# NLRP3 yeast inh – NALP3 inhibition in yeast. Yeast reconstituted NLRP3/ASC/caspase-1, beta-gal luminescence, 24 h. inhibition, % at 10 µM. actives 0.39% (n = 330,000). AID 2825;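 active means inhibition of 50% or more; inactive means inhibition below 50%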;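 further: plate controls were induced DMSO wells for no effect and uninduced yeast grown without galactose for full effect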
# tim10-1 inh – inhibits growth of tim10-1 mutant yeast. S. cerevisiae tim10-1 ts strain growth, BacTiter-Glo, 24 h. inhibition, % at 20 µM. actives 2.2% (n = 330,000). AID 463190;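 active means inhibition of at least 40%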;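 further: mutant grown at 25 °C; 0% = DMSO wells with yeast and 100% = wells holding no yeast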
# tim10-1 confirm – confirmation of tim10-1 mutant yeast growth inhibitors. S. cerevisiae tim10-1 ts strain growth, BacTiter-Glo, 24 h. shares compounds with tim10-1 inh. actives 56% (n = 7,400). inhibition, % at 20 µM. AID 463213;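 active means inhibition of yeast growth at or above a set limit in either of two repeat tests at 20 µM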;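 further: tim10-1 mutant grown at permissive 25 °C to find synthetic lethal compounds; 0% = DMSO yeast wells and 100% = medium wells without yeast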
# The depositor's hits bear a star; nt = not tested or not shown.
SMILES,TIM10 inh,NALP1 yeast inh,tim23-1 inh,NLRP3 yeast inh,tim10-1 inh,tim10-1 confirm
CC1CCN(S(=O)(=O)c2ccc(C(=O)Nc3nnc(C4CC4)o3)cc2)CC1,20,-12,38,14,41*,10
Cc1ccc(NC(=O)COc2cccc3c2OC(C)(C)C3)c(O)c1,5,nt,34,33,3,nt
CC1(C)CC(=O)c2cnc(N3CCc4ccccc43)nc2C1,13,26,12,4,10,nt
N#CC(C#N)=c1ccc2c(c1)NC1(CCCCC1)N=2,29,-7,44,35,46*,42*
CSc1ccc(S(=O)(=O)NCc2ccccc2)cc1,7,15,42,23,46*,31*
O=C(NCc1cnc2ccccn12)C1CCC(=O)N(Cc2ccccc2F)C1 (stereo not given),-4,1,-4,14,9,nt
CCOc1cc(C(=O)N/N=C\c2cn(CC)nc2C)cc(OCC)c1OCC,13,4,7,20,9,nt
COc1ccccc1C(=O)Oc1cc(N)n(S(=O)(=O)c2ccccc2)n1,29,-51,26,-14,40,24
N/C(=N\OC(=O)c1cccs1)c1cccc([N+](=O)[O-])c1,13,-15,12,6,47*,39*
CCN(C(=O)Cn1cnc2c1c(=O)n(C)c(=O)n2C)C1CCCCC1,-6,nt,-6,-1,-1,nt
CCOC(=O)c1sc(=S)n(Cc2ccccc2)c1N,16,8,22,37,42*,40*
O=C(Nc1nnc(C2=COCCO2)o1)c1ccc(Cl)cc1,11,8,24,4,57*,32*
COc1ccc(C2NC(=S)NC(O)(C(F)(F)F)C2C(=O)c2cccs2)cc1 (stereo not given),2,32,15,-3,43*,16
CCCc1nn(C)c(C(=O)Nc2ccc(CC)cc2)c1Cl,11,22,20,11,43*,11
CCC(=O)OCc1cc(=O)oc2ccc3ccccc3c12,18,-6,29,11,-7,nt
Oc1c(-c2cc(-c3ccco3)[nH]n2)ccc2ccccc12,39,-3,25,18,24,nt
O=C1c2cccc3c(N4CCCCC4)ccc(c23)C(=O)N1CCO,28,5,41,-4,46*,29
COc1ccc2cc3cc(C(=O)N4CCCCCC4)oc3nc2c1,38,18,45,6,29,nt
C/C(=N\Nc1cc(Cl)nc(C)n1)c1ccccc1,11,-5,16,-17,41*,39*
O=S(=O)(/C=C/c1ccccc1)n1cnc2ccccc21,38,5,29,9,44*,32*
CCOC(=O)C1(CC2CCCCO2)CCN(Cc2nc(C(C)C)cs2)CC1 (stereo not given),14,4,29,8,23,nt
COc1cc(C(=O)N2CCCN(C)CC2)cc(OC)c1C,0,23,10,10,16,nt
CN(C)S(=O)(=O)c1cccc(-c2cn3cc(Cl)ccc3n2)c1,21,-2,28,-79,45*,34*
COc1ccc(-c2csc(NC(=O)CSCC(=O)Nc3cc(C)on3)n2)cc1,8,nt,7,12,1,nt
COc1ccc(/C=N/NC(=O)c2cccc(S(=O)(=O)N3CCCC3)c2)cc1O,5,nt,-6,5,-14,nt
SMILES,TIM10 inh,NALP1 yeast inh,tim23-1 inh,NLRP3 yeast inh,tim10-1 inh,tim10-1 confirm
N#C/C(=N\Nc1cccc(Cl)c1)C(=O)c1ccccc1,15,3,36,44,42*,25
CN(C)CCNC(=O)C(c1ccccc1)c1ccccc1,7,-4,-2,11,5,nt
C/C(=N\Nc1cccc(C(F)(F)F)c1)c1ccc(O)cc1,9,13,16,-8,45*,-10
CC1CCC(NC(=O)CCCn2sc3ccccc3c2=O)CC1 (stereo not given),2,1,39,11,41*,1
CSc1cccc(NC(=O)/C=C/c2ccc(Cl)cc2)c1,17,11,8,34,-5,nt
COc1ccc2nc(C)cc(N3CCN(S(=O)(=O)c4ccccc4F)CC3)c2c1,30,nt,47,25,40*,21
COc1ccc(CC(=O)NNC(=O)c2ccc(Br)o2)cc1,1,16,7,1,9,nt
COc1ccccc1NC(=O)c1cc(S(=O)(=O)NC2CCCC2)ccc1F,22,-3,20,-30,48*,9
C/C(=N/NC(=O)c1ccc(Br)o1)c1cccc(NC(=O)c2ccc(C)o2)c1,16,25,37,20,44*,18
COC(=O)c1ccc(/C=C/C(=O)c2cccc(OC)c2)cc1,20,39,36,28,42*,34*
Cc1ccc(NC(=O)c2cc(-c3ccccc3)nn2-c2ccccc2)cc1,33,nt,21,13,45*,32*
COc1ccc(C(CNC(=O)c2oc3cc(Br)ccc3c2C)N2CCCCC2)cc1 (stereo not given),35,16,30,18,42*,-17
COc1cc(C(=O)NCc2nnc(SCC(=O)NC3CCCC3)o2)cc(OC)c1OC,8,-5,13,7,32,nt
O=C(c1cc2ccccc2oc1=O)N(Cc1cccs1)Cc1cccs1,15,12,26,17,42*,14
CC(C)(C)OC(=O)N1CCN(C(=O)Nc2ccc3c(c2)OCCO3)CC1,-33,9,7,1,7,nt
Cc1ccc(S(=O)(=O)NC(Cc2ccccc2)C(=O)NN)cc1 (stereo not given),4,21,2,30,12,nt
O=C(Nc1ccc(CN2CCOCC2)cc1)c1ccc(-c2cc(Cl)ccc2Cl)o1,14,11,11,23,44*,29
COc1ccc(/C=N/NC(=O)COc2ccccc2-c2ccccc2)cc1,25,30,37,22,45*,15
CC(SCC(=O)Nc1ccc(F)cc1)c1nc2ccccc2c(=O)[nH]1 (stereo not given),5,7,-9,7,0,nt
O=C(CSc1nc2cc(Cl)ccc2s1)c1ccco1,19,-3,43,-12,43*,37*
CC1=CC(C)(C)Nc2ccc(OC(=O)CN3C(=O)c4ccccc4C3=O)cc21,16,64*,42,9,47*,32*
CCCCC(CC)Cn1c(O)c(/C=C2\C=NN=C2c2ccccc2)sc1=S (stereo not given),3,36,1,18,8,nt
O=C(Cc1n[nH]c(=O)c2ccccc12)Nc1cc(C(F)(F)F)ccc1-n1cncn1,-6,nt,17,24,1,nt
O=[N+]([O-])c1ccccc1-c1cc(-c2cc(Cl)ccc2O)n[nH]1,nt,14,nt,nt,nt,nt

# From PubChem BioAssay
